Only some compounds are listed: those with a hit (about 1.5% of all), similar ones and a draw of the others.
Mtb MbtI inh: MbtI salicylate synthase inhibitors, primary screen, biochemical, fluorescence intensity. purified MbtI enzyme, fluorescence intensity read-out. AID 493033, 2011. inhibition, % (test concentration not listed). actives 0.89% (n = 100,000). P9WFX0; in the data active = inhibition mostly above about 56%, no sharp cut-off; inactive = mostly below about 77%
Mtb MenB inh: M. tuberculosis MenB inhibitors, primary screen, biochemical, absorbance | inhibition, % (concentration not given with the values) | 1,4-dihydroxy-2-naphthoyl-CoA synthase (Mycobacterium tuberculosis (strain ATCC 25618 / … | MenB enzyme assay, absorbance read-out | actives 0.43% (n = 100,000) | AID 540299, 2011; in the data active = inhibition above about 21%, passing the limit was not always enough
PV pol inh: poliovirus RdRp elongation inhibitors, primary screen, biochemical, fluorescence polarization, total intensity; poliovirus polymerase elongation; hits give low values; % elongation, % (compound at 16.7 µg/mL); actives 0.66% (n = 150,000); in the data active = % elongation below about 90%
Target sequence (P03300 1749-2209 limits assumed): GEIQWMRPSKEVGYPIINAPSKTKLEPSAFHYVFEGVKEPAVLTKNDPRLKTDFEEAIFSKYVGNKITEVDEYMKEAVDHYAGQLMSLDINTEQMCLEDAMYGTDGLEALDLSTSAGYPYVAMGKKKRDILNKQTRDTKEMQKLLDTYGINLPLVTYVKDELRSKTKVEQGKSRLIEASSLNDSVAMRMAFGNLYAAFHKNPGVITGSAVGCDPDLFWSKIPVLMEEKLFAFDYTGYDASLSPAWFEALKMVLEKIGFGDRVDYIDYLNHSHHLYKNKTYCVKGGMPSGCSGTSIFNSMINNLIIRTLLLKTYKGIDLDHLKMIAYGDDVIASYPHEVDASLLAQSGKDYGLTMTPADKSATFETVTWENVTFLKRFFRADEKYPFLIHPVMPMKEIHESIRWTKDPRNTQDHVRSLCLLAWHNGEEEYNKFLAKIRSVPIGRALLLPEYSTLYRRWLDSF
A number is an active result; i = inactive; nt = not tested or not shown; ! = not active in a repeat.

SMILES	Mtb MbtI inh	Mtb MenB inh	PV pol inh
Cc1ccc(C)n1CCN1CCNCC1	i	nt	i
CS(=O)(=O)c1nnnn1-c1ccc2c(c1)OCO2	i	i	i
O=C1N(Cc2ccccc2)c2cccc3cccc(c23)N1Cc1ccccc1	i	i	i
Cc1cc(P(=N)(N2CCOCC2)N2CCOCC2)c(C)n1-c1ccc(I)cc1	i	i	i
CCOc1ccc(CCNC(=O)Nc2cn(C)c(=O)c3ccccc23)cc1OCC	i	i	i
COCCNCc1ccccc1	i	i	i
Cc1cc(NS(=O)(=O)c2ccc(NC(=S)NCc3ccccc3)cc2)no1	i	i	i
COc1ccc(CNC(=O)Nc2cn(CC(C)C)c(=O)c3ccccc23)cc1	nt	nt	60.0
N#Cc1oc2ccccc2c1NC(=O)CSc1nnc2n(-c3ccccc3)c(=O)c3ccccc3n12	i	i	i
O=C(N1CCOCC1)N1CCN(c2ccccc2)CC1	i	36.3	i
NC(=S)NNc1ccc(S(N)(=O)=O)cc1	51	i	i
N#C/C(=C\c1ccc(-c2ccccc2Br)o1)C(=O)N1CCOCC1	i	i	i
O=C(/C=C/Sc1ccccn1)c1ccccc1	i	i	i
CN(C)c1ccc(C2CC(=O)C3=C(C2)Nc2ccccc2NC3c2cccnc2)cc1 (stereo not given)	i	i	i
COC(=O)c1ccc(NC(=O)CSc2nc3ccc(OC)cc3[nH]2)cc1	nt	nt	i
CCOc1ccccc1-n1c(SCC(=O)c2ccc3c(c2)OCCO3)nc(O)cc1=O	i	i	i
S=c1[nH]c2ccccc2n1-c1ccccc1	91.8	i	78.0
C#CCN1C(=O)C2C(C(=O)NC)C3C=CC2(O3)C1C(=O)NCc1ccc(OC)cc1 (stereo not given)	i	54	i
N#CSc1c(Cl)nc2sccn12	64.8	nt	85.0
CCOc1ccccc1CNC(=O)c1ccc(CS(=O)Cc2cccc(Cl)c2)o1 (stereo not given)	nt	nt	i
CC(=O)Oc1ccc2c(c1)CCC1C2CC[C@]2(C)C(=O)CCC12 (stereo not given in full)	i	i	i
Cn1nc(C2CC2)cc1C(=O)O	i	30	i
CCOc1ccccc1C(=S)N1CCOCC1	74	i	i
COc1ccc(C(=O)OCC(=O)c2ccc3[nH]c(=O)[nH]c3c2)c(OC)c1	i	i	88
Cn1c(C2CC2)nc2ccccc21	i	i	i
SMILES	Mtb MbtI inh	Mtb MenB inh	PV pol inh
C=CCN1C(=O)C(CC(=O)Nc2ccc(C)cc2)SC1=Nc1cccc(O)c1 (stereo not given)	i	i	i
CC1(C)N=C(c2ccccc2)C(=O)N1CC(=O)Nc1ccccc1	i	i	i
COc1ccc(S(N)(=O)=O)cc1OC	nt	i	i
COC(=O)[C@@H]1CCN[C@@H]1c1c(Cl)cccc1Cl	i	i	i
CSc1ncc2c(=O)[nH]ccc2n1	i	i	i
O=C1C=CC(=O)N1c1ccc2c(c1)OCO2	98.8	i	i
OCC1COc2ccccc2O1 (stereo not given)	i	nt	nt
Cc1ccc(Cl)cc1NC(=O)c1csnn1	nt	nt	i
CCn1c(=S)[nH]c2ccccc21	i	i	i
COc1ccc(C(=O)N2c3ccccc3CC2C)cc1 (stereo not given)	i	32	i
C=CCN1C(=O)/C(=C/c2ccco2)C(=O)NC1=S	86.3	i	i
Cc1ccc(C2=NN(C(=O)CSc3ccc4c(c3)OCCO4)C(c3ccco3)C2)cc1 (stereo not given)	i	i	i
CN(c1ccc(-c2csc(-c3cccs3)n2)cc1)S(C)(=O)=O	i	i	88.0
CCCCNC(=O)c1cn(C)c2ccc(S(=O)(=O)N3CCCCC3)cc2c1=O	i	i	i
CC(C)NS(=O)(=O)c1ccc(OCC(=O)NCc2ccco2)cc1	i	nt	nt
O=S(=O)(c1ccc2ccccc2c1)N1CCN(Cn2[nH]c(-c3cccs3)nc2=S)CC1	i	i	i
CC1=C(C(=O)OC(C)C)C2(O)C(=O)c3ccccc3C2(O)N1 (stereo not given)	i	i	i
CCCn1c(N)nc2c1c(=O)[nH]c(=O)n2C	i	i	i
COc1ccc(Cl)cc1C(=O)OCC(=O)N1CCN(C(=O)COC(=O)c2cc(Cl)ccc2OC)CC1	i	i	i
O=C(O)CN1CCCCC1	i	31	i
Cc1c(C(=O)Nc2ccncc2)oc2ccccc12	i	38.4	i
Cc1nn(CCC(N)=S)c2nc(-c3ccccc3)ccc12	i	i	73
CCN(CC)c1ncc2c(=S)[nH]c(=S)[nH]c2n1	i	i	i
Cc1cc(C)c(C#N)c(=O)[nH]1	i	i	i
CC1(C)Oc2ccc(C(=O)Nc3ccccc3)cc2N(CC(=O)N2CCCC2)C1=O	i	i	i
SMILES	Mtb MbtI inh	Mtb MenB inh	PV pol inh
O=C(NC1CCCC1)c1cnn2c(C(F)F)cc(-c3ccccc3)nc12	i	i	i
Cn1cc(NC(=O)Nc2ccccc2F)c2ccccc2c1=O	i	i	84
CCn1c(CS(=O)(=O)c2cc(C)ccc2C)nc2cc(C(=O)O)ccc21	i	i	81
O=C(c1c(Cl)nc2sccn12)N1CCOCC1	i	nt	i
CCCNCc1ccccc1	i	32	i
CC(NS(=O)(=O)c1ccc(Br)cc1)C(=O)NCc1ccco1 (stereo not given)	i	37	i
CN1CCC(N(Cc2ccc3c(c2)OCO3)C(=O)c2cn(Cc3ccccc3)c3ccsc23)CC1	i	23.5	i
CC1CCCC/C1=N\NC(=O)CC#N (stereo not given)	i	i	i
C=CCN(CC=C)C(=O)c1ccc(SC)cc1OC	i	i	i
CCOc1ccccc1NC(=S)NNc1nc2ccccc2o1	i	i	i
COc1ccc(-n2ncc3c(NC4CCCC4)ncnc32)cc1	nt	nt	i
COc1ccc(CNC(=O)C2CCCN(c3nnc(C)c4c(C)n(-c5ccc(C)cc5)nc34)C2)cc1 (stereo not given)	nt	nt	i
Cc1ccccc1CC(=O)Nc1ccc(S(N)(=O)=O)cc1	i	i	i
O=C(CSc1nnc(-c2ccoc2)c(-c2ccoc2)n1)c1ccc(-c2ccccc2)cc1	61.3	i	i
O=C(O)CN1C(=O)Cc2ccccc2C1=O	i	i	24
CCOn1c(=O)c(-c2ccccc2)[n+]([O-])c2ccccc21	i	i	i
CNS(=O)(=O)c1ccc(Br)cc1I	i	i	i
Cc1nc2c3ccccc3nc(NNC(=O)CCC(=O)N3CCN(c4ccccc4F)CC3)n2n1	nt	nt	i
NNC(=O)CSc1ccccc1F	i	i	i
c1ccc2c3c([nH]c2c1)CCCC3	i	i	i
CCOC(=O)N1CCN(Cc2ccc(Cl)cc2)CC1	i	i	i
CC(=O)SCc1n[nH]c(=S)n1C(C)=O	i	i	i
CCc1cccc(NC(=O)Nc2cn(C)c(=O)c3ccccc23)c1	nt	nt	79
CC1CCCC(C)N1Cn1nc(-c2ccccc2)n(-c2ccccc2)c1=S (stereo not given)	i	i	i
C=CCn1c(CSc2nnc(-c3ccccc3)n2C)n[nH]c1=S	i	i	i
O=c1oc2c3c(ccc2c2ccccc12)OCN(Cc1cccc(Cl)c1)C3	nt	nt	85
CCC(=O)OC1(C)CC2CC(CN(C(=O)C3CCCCC3)C2)C1 (stereo not given)	i	nt	i
